CR mimetic SO: yeast age-related superoxide inhibition as caloric restriction mimetic | AID 2690 | superoxide response (% of plate mean), % at 10 µM | 330,000 compounds, 0.18% hits | S. cerevisiae aged cells, superoxide DHE fluorescence; hits give low values;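 active = superoxide response under a set limit, about three screen SD below normal, cut at about 65% in these data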;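 also: yeast aged for seven days with compound at 30 °C before DHE staining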
TIM10 inh: inhibits growth of TIM10 yeast strain | AID 463195 | inhibition, % at 10 µM | 330,000 compounds, 1.4% hits | S. cerevisiae TIM10 strain growth, BacTiter-Glo luminescence, 24 h;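 active = inhibition of 40% or more at the single tested concentration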;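 also: wild-type TIM10 isogenic control strain grown at permissive 25 °C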
tim10-1 inh: growth inhibitors of tim10-1 mutant yeast. 330,000 compounds, 2.2% hits. S. cerevisiae tim10-1 ts strain growth, BacTiter-Glo, 24 h. inhibition, % at 20 µM;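 active = inhibition of at least 40%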;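 also: mutant grown at 25 °C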
tim23-1 inh: tim23-1 yeast growth inhibition; S. cerevisiae tim23-1 growth, BacTiter-Glo luminescence, 24 h; inhibition, % at 20 µM; 330,000 compounds, 1.3% hits;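 active = growth inhibition of the mutant yeast at or above 50%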;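 also: temperature-sensitive mutant grown at 25 °C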
NALP3 yeast inh: blocks the NALP3 inflammasome reconstituted in yeast; Yeast reconstituted NLRP3/ASC/caspase-1, beta-gal luminescence, 24 h; inhibition, % at 10 µM; 330,000 compounds, 0.39% hits;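 active = inhibition of 50% or more; inactive = inhibition below 50%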
tim10-1 confirm: confirmation of tim10-1 mutant yeast growth inhibitors; inhibition, % at 20 µM; S. cerevisiae tim10-1 ts strain growth, BacTiter-Glo, 24 h; 7,400 compounds, 56% hits; shares compounds with tim10-1 inh; AID 463213;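 active = inhibition of yeast growth at or above a set limit in either of two repeat tests at 20 µM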;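 also: tim10-1 mutant grown at permissive 25 °C to find synthetic lethal compounds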
Large screens that a line does not name were inactive (follow-up assays come after a bar, where shown). An excerpt weighted towards active compounds, which were near 3.8% of everything screened.

O=C(c1cn(-c2ccccc2)nc1-c1cccc([N+](=O)[O-])c1)N1CCCCC1	tim10-1 inh 48 | tim10-1 confirm 34
O=C(Nc1cccc(Cl)c1)N1N=CCC1c1ccccc1 (configuration not stated)	tim10-1 inh 48.2 | tim10-1 confirm 47.4
O=C(NN1CCOCC1)c1cc(S(=O)(=O)Nc2cccc(C(F)(F)F)c2)ccc1Cl	none
Cc1cc(C)n(-c2cc(N3CCOCC3)nc(-c3ccccc3)n2)n1	tim10-1 inh 52 | tim10-1 confirm inactive
CCC1CCCCN1CCCNC(=O)C1CCN(c2nnc(-n3cccc3)s2)CC1 (configuration not stated)	none
COc1cccc2sc(Nc3nc(-c4ccccn4)cs3)nc12	tim10-1 inh 52.1 | tim10-1 confirm 34.1
Cc1nn(Cc2ccc(F)cc2)c(C)c1NC(=O)CCCn1nc([N+](=O)[O-])cc1C	none
COc1ccnc2c1c(=O)n(Cc1ccc(F)cc1)c(=O)n2C	none
CCN(C(=O)c1ccnn1C)c1ccccc1	none
COc1cc(C(=O)NC(=S)Nc2ccccc2N2CCCC2)cc(OC)c1OC	tim10-1 inh 51 | tim10-1 confirm inactive
Cc1cc(C(=O)NN=C2CCCCCC2)c(C)o1	tim10-1 inh 80 | tim10-1 confirm inactive
O=C(COC(=O)c1cnccn1)Nc1ncc(Cl)cc1Cl	none
COC(=O)c1sc(NC(=O)C(C)c2ccccc2)nc1C (configuration not stated)	none
CCC(C(=O)Nc1nc(C)c(C(=O)OC)s1)c1ccccc1 (configuration not stated)	tim10-1 inh 43 | tim10-1 confirm 36
CCCn1c(=O)c(C(=O)NNC(=O)c2cccc([N+](=O)[O-])c2)c(O)c2ccccc21	none
COc1ccc(S(=O)(=O)n2nc(OC(C)=O)cc2N)cc1	none (no result: CR mimetic SO)
O=S(=O)(c1ccccc1)N1CCN(Cc2cccc(Br)c2)CC1	none
CCOC(=O)c1sc(-c2ccc(F)cc2)cc1N	tim10-1 inh 42.4 | tim10-1 confirm 38.7
CCCc1cc(-c2nc(N)ncc2-c2csc(C)n2)c(O)cc1OC	tim10-1 inh 43.0 | tim10-1 confirm inactive
CC1(CCc2ccccc2)NC(=O)N(CC(=O)N2CCCCCC2)C1=O (configuration not stated)	none
CCc1nc(SCC(=O)N2CCCCC2)c2c(=O)n(C)c(=O)n(C)c2n1	none
CCOc1cc(/C=N/NC(=O)C(N)=O)cc(Br)c1O	none
CCCOc1ccccc1OCC(=O)Nc1ccc(S(=O)(=O)N2CCCCC2)cc1	tim10-1 inh 41.4 | tim10-1 confirm 31.6
CCOC(=O)C(NC(C)=O)C(=O)Nc1c(C)cccc1C (configuration not stated)	none
CCOC(=O)N1CCN(C(=O)c2ccc(NC(=O)c3ccc(C)cc3)cc2)CC1	tim10-1 inh 44 | tim10-1 confirm inactive
O=C1S/C(=C/c2ccc(N3CCOCC3)o2)C(=O)N1Cc1c(F)cccc1Cl	tim10-1 inh 59 | tim10-1 confirm 58
O=C(Nc1cccc2ccccc12)N1N=CCC1c1ccccc1 (configuration not stated)	tim10-1 inh 43.7 | tim10-1 confirm inactive
Cc1cccc(/C(N)=N/OC(=O)N2CCOCC2)c1	none
COc1c(-c2ccccc2)oc2c(ccc3occc32)c1=O	none
CCc1nc(N2CCCCC2)c2oc3ccccc3c2n1	tim10-1 inh 40.5 | tim10-1 confirm inactive
O=C(Cn1cnc2ccccc21)N/N=C/c1cccnc1	none
[O-][n+]1cccc2c(Br)cc(Br)c(O)c21	tim10-1 inh 49.0 | tim10-1 confirm inactive
COc1ccc(C(=O)NC2CCCc3c2cnn3-c2cc(F)cc(F)c2)c(OC)c1OC (configuration not stated)	tim10-1 inh 41 | tim10-1 confirm 28
Nc1nc(SCC(=O)c2c(N)n(Cc3ccccc3)c(=O)[nH]c2=O)n[nH]1	none
Fc1cccc(F)c1CSc1nc2ccccc2[nH]1	tim10-1 inh 43 | tim10-1 confirm inactive
CCN1C(=O)[C@H]2[C@@H](c3ccc(-c4ccccc4)c(OC)c3)N[C@@](CC(C)C)(C(=O)OC)[C@H]2C1=O	none
O=C(Oc1c(-c2ccccc2)c(=O)n2c3c(cccc13)CC2)c1ccc(Cl)cc1	none
CN(C(=O)c1ccccc1F)C(c1ccccc1)c1ccccc1	none
CC1CCN(c2oc(-c3ccc(F)cc3)nc2C#N)CC1	tim10-1 inh 99 | tim10-1 confirm inactive
